Assay results: PubChem BioAssay AID623877 (Johns Hopkins Ion Channel Center, 2012)
Out of some 340,000 compounds screened, about 1,000 (0.29%) were called active.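 The calls were made as follows: active = fluorescence-ratio B-score plate-corrected deviation score at least 3 library SD below zero, with starting fluorescence score within 5 deviations; inactive = the rest.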 Only a selection was taken, and actives are over-represented in it overall.

target: Anoctamin-1 (Mus musculus) (UniProt Q8BHY3); test: TMEM16A chloride channel activators or potentiators, primary screen, cell-based, HTS (AID 623877); conditions: HEK293 TMEM16A/YFP-H148Q/I152L, iodide quench fluorescence, at 10 µM; active compounds read low;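 as to B-score: channel opened by trigger with iodide after compound preincubation; score built on the fluorescence ratio of max minus min over baseline; more negative score means more quench and so TMEM16A activation or potentiation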
Sequence (Q8BHY3 whole entry, looked up): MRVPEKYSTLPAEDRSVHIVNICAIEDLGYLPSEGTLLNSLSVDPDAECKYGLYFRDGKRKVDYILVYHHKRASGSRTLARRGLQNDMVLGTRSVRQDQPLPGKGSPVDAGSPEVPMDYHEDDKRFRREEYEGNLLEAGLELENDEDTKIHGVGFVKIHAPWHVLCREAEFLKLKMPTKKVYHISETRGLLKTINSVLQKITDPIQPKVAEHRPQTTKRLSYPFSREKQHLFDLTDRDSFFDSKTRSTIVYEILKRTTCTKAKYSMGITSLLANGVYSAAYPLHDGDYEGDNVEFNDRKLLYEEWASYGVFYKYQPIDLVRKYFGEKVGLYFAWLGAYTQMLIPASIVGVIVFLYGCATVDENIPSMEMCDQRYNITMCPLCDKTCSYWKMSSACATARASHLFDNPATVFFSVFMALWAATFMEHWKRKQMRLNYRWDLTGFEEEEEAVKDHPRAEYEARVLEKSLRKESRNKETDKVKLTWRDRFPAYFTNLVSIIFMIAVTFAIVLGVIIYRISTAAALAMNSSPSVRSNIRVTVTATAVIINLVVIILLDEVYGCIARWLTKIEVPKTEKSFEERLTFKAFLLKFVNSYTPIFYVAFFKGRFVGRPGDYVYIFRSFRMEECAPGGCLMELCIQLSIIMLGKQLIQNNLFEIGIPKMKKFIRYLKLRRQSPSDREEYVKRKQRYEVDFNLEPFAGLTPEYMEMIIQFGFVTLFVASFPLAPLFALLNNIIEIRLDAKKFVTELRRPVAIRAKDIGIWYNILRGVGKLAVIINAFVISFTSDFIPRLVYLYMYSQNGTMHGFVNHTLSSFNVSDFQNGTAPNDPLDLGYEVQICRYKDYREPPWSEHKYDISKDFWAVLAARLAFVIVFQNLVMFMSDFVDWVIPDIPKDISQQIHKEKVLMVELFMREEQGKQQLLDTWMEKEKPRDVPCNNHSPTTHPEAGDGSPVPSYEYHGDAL

| Compound | B-score |
| --- | --- |
| Cc1cc2ccccn2c1C(C[N+](=O)[O-])c1c(F)cccc1Cl (stereo not given) | inactive |
| O=C(CSC1c2ccccc2-c2ccccc21)N/N=C/c1ccccc1 | inactive |
| CC(=O)C1(O)CCC2C3CCC4=C(Cl)C(=O)CCC4(C)C3CCC21C (stereo not given) | -5.25 (active) |
| CC1C(=O)OC2CCN3CC=C(COC(=O)C(C)(O)C1(C)O)C23 (stereo not given) | inactive |
| C=Cn1ccnc1P(=S)(c1cc(N(CC)CC)ns1)c1nccn1C=C | inactive |
| Cc1cc(C)cc(NC(=S)NC2CC3CCCC(C2)N3Cc2cccs2)c1 (stereo not given) | inactive |
| COc1ccc(C(=O)C2CN(C)CC2C(=O)c2ccc(OC)cc2)cc1 (stereo not given) | inactive |
| Cc1nc2ccccn2c1P(=S)(N1CCCCC1)N1CCCCC1 | -9.49 (active) |
| CCN(CC)P(=O)(Oc1cccc(C)c1)N(CC)CC | inactive |
| Cc1nn(Cc2ccccc2Cl)c(Cl)c1C(=O)OC(C(=O)NC(N)=O)C(C)C (stereo not given) | inactive |
